Experimental findings from PubChem BioAssay (NCATS) are described below.

A number with no mark means an inactive call. Records with an inconclusive call do not appear. Active and inactive are the calls of the source. Unless noted, calls come from the whole dose curve; as a rule, active = well fitted curve in either direction with a large enough effect (not every such curve was filed as active); inconclusive = small, poorly fitted or top-dose-only effect, or another doubt; inactive = flat fitted curve, though single readings scatter. Some results are limits rather than exact numbers.

Experiment [1] concerns the target Lysosomal acid glucosylceramidase (Homo sapiens) (UniProt P04062). The experiment is described as follows: Glucocerebrosidase-p2 (AID 348; in the data active = potency below about 10 µM; note: potency is the fitted concentration of half-maximal effect). Particulars: purified GBA, blue fluorogenic substrate, 40 min. In a few lines:
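Normal human glucocerebrosidase (0.2 nM) with blue fluorogenic substrate (80 uM final) in citrate/phosphate pH 5.9 with 10mM sodium taurocholate, 0.01% tween-20; 40 min RT, NaOH/glycine stop; fluorescence Ex 365/Em 440; AC50 from a titration from 0.6 nM upwards.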

A short description of experiment [2]: Stat Signaling Pathway (AID 446).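 Note: ME-180 cervical cancer cells given 40 pM IL-6 alongside compound; SIE-controlled beta-lactamase reporter measured as 460/530 nm FRET emission ratio; % is set by controls: 0 for no effect and ±100 for the full control effect.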 The settings on record: ME-180 SIE beta-lactamase reporter, IL-6 stimulated, 5 h; at 7.69 µM (top of the series) unless noted. In a few lines: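 Compound effects on IL-6-induced STAT reporter activity were measured in ME-180 cells. After overnight culture, cells were co-treated with 40 pM IL-6 for 5 hrs before beta-lactamase substrate loading at room temperature.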

The target of experiment [3] is Glucocorticoid receptor (Homo sapiens) (UniProt P04150). The experiment is described as follows: GR-GFP Redistribution (AID 450;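 active = compounds whose dose series gives a full or clear partial fitted curve of increased nuclear translocation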; note: potency is the fitted concentration of half-maximal effect). Particulars: U2OS GR-GFP nuclear translocation, laser cytometry, 2 h.
For experiment [4] the target is unchanged. The experiment is described as follows: GR-EFC Redistribution (AID 451; calls by dose curve; note: potency is the fitted concentration of half-maximal effect). Particulars: CHO-K1 GR-EFC translocation, beta-gal luminescence, 2 h. In a few lines:
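CHO-K1 cells expressing nuclear EA and GR-ED fragments of b-gal; compounds titrated up to 46 uM final, 2 h at 37 C. GR nuclear translocation read as complemented b-gal luminescence after 1 h RT detection.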

The target of experiment [5] is Mitogen-activated protein kinase 10 (Mus musculus) (UniProt Q61831). In words: JNK3 AlphaScreen Assay (AID 530).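 Note: kinase came from lysate of stimulated human HepG2 cells; signal reports phosphorylation of biotinylated GST-cJun 1-79 at Ser73 with 10 µM ATP; % is set by controls: 0 for no effect and ±100 for the full control effect.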 The settings on record: JNK3 lysate, c-Jun phosphorylation; series mostly up to 11.4 µM. In a few lines: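 HepG2 lysate (IL-1b/TNFa pre-activated) + biotin-GST-cJun 1-79 + anti-pSer73 cJun; cpd titration, 15 min RT; ATP 10 uM start; Tris pH 7.6, MgCl2, DTT, vanadate; beads in EDTA buffer; AlphaScreen.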
On the technique in general: In Alpha technology, singlet oxygen from a donor bead excites a nearby acceptor bead.

Experiment [6] has as its target 3',5'-cyclic-AMP phosphodiesterase 4B (Homo sapiens) (UniProt Q07343). The experiment is described as follows: qHTS Assay for Inhibitors of PDE-IV (AID 607; active = well fitted activation curve with a large enough effect in the main read-out, with a control signal flat, not every such curve was filed as active; note: % of control where 0% means no effect). The settings on record: HEK293 ACTOne CNG channel cells, membrane potential fluorescence; series mostly up to 22.9 µM. A digest of the protocol:
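ACTOne HEK293 cells carry a modified cAMP-gated CNG channel and express endogenous PDE4; plated 1000 cells/well, compounds up to 22.9 uM final. Membrane-potential dye fluorescence (ex 535/em 590) was read; parental cells received 10 uM forskolin + 100 uM RO 20-1724.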
On the technique in general: In qHTS, concentration-response curves come from the screen itself.

Experiment [7] addresses ATP-dependent 6-phosphofructokinase (Trypanosoma brucei brucei) (UniProt O15648). The experiment is described as follows: qHTS Assay to Find Inhibitors of T. brucei phosphofructokinase: hit validation (AID 492961; active = well fitted curve in the direction sought with a large enough effect; an effect the other way counts as inactive or inconclusive;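 note: luminescence reports ADP formed as PFK phosphorylates fructose-6-phosphate with ATP; % is set by controls: 0 for no effect and ±100 for the full control effect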). The settings on record: T. brucei PFK, ADP-Glo luminescence; series mostly up to 51.4 µM. In a few lines: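 Compounds titrated; %activity normalized to 0x and 1x enzyme controls, curve-fitted. Readout: ADP-Glo luminescence after 45 min room-temperature reaction of 1.25 nM PFK, 0.1 mM ATP, 0.5 mM F6P, pH 8.0.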

Experiment [8] can be described thus: qHTS profiling for inhibitors of Plasmodium falciparum proliferation (AID 504749; active = well fitted curve in the direction sought with a large enough effect; an effect the other way counts as inactive or inconclusive; note: nearly all actives have a fitted effect of over 60% in size; note: potency is the fitted concentration of half-maximal effect;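 for activity, negative = inhibition: 0% = DMSO vehicle and full inhibition = artemisinin control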). The settings on record: P. falciparum in erythrocytes, SYBR Green DNA, 72 h, at 28.7 µM (top of the series). A digest of the protocol: (§1)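 SYBR Green fluorescence (ex 485 nm, em 535 nm) reports parasite DNA after 72 h compound exposure of infected red cells at 0.3% parasitemia, 2.5% hematocrit; signal normalized to 0.29 uM artemisinin and vehicle wells.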

The test system of experiment [9] is ATS189. The experiment is described as above. Particulars: P. falciparum in erythrocytes, SYBR Green DNA, 72 h; series mostly up to 28.7 µM. A digest of the protocol:
as §1

For experiment [10], the system named is CP192. The description is as above. The settings on record: P. falciparum in erythrocytes, SYBR Green DNA, 72 h; series mostly up to 28.7 µM. In a few lines:
as §1

In experiment [11] the test system is W2. Described as above. The settings on record: P. falciparum in erythrocytes, SYBR Green DNA, 72 h; series mostly up to 28.7 µM. In a few lines:
as §1

Experiment [12] can be described thus: NFAT Signaling Pathway (AID 444).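 Note: carbachol stimulus at about its EC50 of 1 µM final; % is set by controls: 0 for no effect and ±100 for the full control effect.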 Particulars: Jurkat NFAT-bla M1, carbachol, beta-lactamase ratio, 5 h; at 7.69 µM (top of the series) unless noted. A digest of the protocol:
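Jurkat cells with NFAT-driven β-lactamase reporter and co-expressed M1 receptor, stimulated with carbachol (final 1 uM, ~EC50), compound titration, 5 h at 37 °C. CCF4 loaded 1 h at RT; 460/530 nm ratio gave %activity and AC50.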

Experiment [13] has as its target Cytochrome P450 1A2 (Homo sapiens) (UniProt P05177). In words: p450-cyp1a2 (AID 410; calls by dose curve; note: potency is the fitted concentration of half-maximal effect;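 for activity change, negative = inhibition: -100% = full effect of reference inhibitor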). The settings on record: recombinant CYP1A2, luciferin-ME demethylation, luminescence; series mostly up to 11.4 µM. A digest of the protocol:
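Read-out is luminescence from luciferin produced by CYP1A2 demethylation of Luciferin-ME (100uM, at Km). Detection reagent stopped the 60 min NADPH-dependent reaction; signals were normalized to 57 uM furafylline.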

Experiment [14] deals with Cytochrome P450 3A4 (Homo sapiens) (UniProt P08684). The experiment is described as follows: qHTS Assay for Activators of Cytochrome P450 3A4 (AID 885; active = well fitted curve in the direction sought with a large enough effect; an effect the other way counts as inactive or inconclusive; note: nearly all actives have a fitted effect of over 65% in size). The settings on record: recombinant CYP3A4, Luciferin-PPXE luminescence, 60 min; series mostly up to 11.4 µM. In a few lines:
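CYP3A4 activity: Luciferin-PPXE O-dealkylation, 25uM substrate, 200mM KPO4, RT throughout. Read-out is luciferase luminescence; higher values reflect activation.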

Experiment [15] can be described thus: qHTS Assay for Identification of Small Molecule Agonists for Hypoxia Response Element Signaling Pathway (AID 914; active = well fitted activation curve with a large enough effect in the signal ratio, with a control signal flat, not every such curve was filed as active; the % refers to the signal ratio; note: potency is the fitted concentration of half-maximal effect). Particulars: ME-180 (cervical carcinoma) HRE-bla reporter, beta-lactamase ratio, CoCl2, 17 h; activation: stronger effect = higher value. In a few lines: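 HRE-bla ME-180 cells, overnight plating in Opti-MEM with 0.5% dialyzed FBS; cpd titration + EC50 CoCl2, 17 h, 37 degrees Celsius; CCF4 2.5 h RT; 460/530 nm ratio; AC50.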

Experiment [16] addresses Cytochrome P450 2C19 (Homo sapiens) (UniProt P33261). In words: qHTS Assay for Inhibitors and Substrates of Cytochrome P450 2C19 (AID 899; active = well fitted curve in the direction sought with a large enough effect; an effect the other way counts as inactive or inconclusive; note: % is set by controls: 0 for no effect and ±100 for the full control effect; nearly all actives have a fitted effect of over 60% in size). Particulars: recombinant CYP2C19, luciferin-H EGE luminescence; series mostly up to 11.4 µM. In a few lines:
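5 nM human CYP2C19 with 10uM Luciferin-H EGE (at KM) in 50mM KPO4, compound preincubated 10 min at 37C, then NADPH regeneration for 60 min at 37C. Luciferin read by luminescence after detection reagent; normalized to 57uM ketoconazole as full inhibition.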

Cytochrome P450 1A2 (Homo sapiens), sequence (P05177 whole entry, looked up): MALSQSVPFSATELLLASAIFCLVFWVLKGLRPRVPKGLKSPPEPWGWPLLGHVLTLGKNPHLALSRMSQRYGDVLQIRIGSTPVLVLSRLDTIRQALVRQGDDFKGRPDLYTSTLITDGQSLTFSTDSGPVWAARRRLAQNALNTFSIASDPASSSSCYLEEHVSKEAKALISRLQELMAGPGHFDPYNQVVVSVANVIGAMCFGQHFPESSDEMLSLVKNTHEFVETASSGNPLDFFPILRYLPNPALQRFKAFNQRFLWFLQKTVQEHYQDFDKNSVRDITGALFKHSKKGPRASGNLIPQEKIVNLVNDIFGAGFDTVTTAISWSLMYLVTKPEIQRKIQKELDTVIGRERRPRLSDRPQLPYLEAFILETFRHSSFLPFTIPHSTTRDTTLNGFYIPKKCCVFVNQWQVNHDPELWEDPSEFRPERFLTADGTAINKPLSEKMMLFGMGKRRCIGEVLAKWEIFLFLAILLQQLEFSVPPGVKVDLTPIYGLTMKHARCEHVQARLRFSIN
3',5'-cyclic-AMP phosphodiesterase 4B (Homo sapiens), sequence (Q07343 whole entry, looked up): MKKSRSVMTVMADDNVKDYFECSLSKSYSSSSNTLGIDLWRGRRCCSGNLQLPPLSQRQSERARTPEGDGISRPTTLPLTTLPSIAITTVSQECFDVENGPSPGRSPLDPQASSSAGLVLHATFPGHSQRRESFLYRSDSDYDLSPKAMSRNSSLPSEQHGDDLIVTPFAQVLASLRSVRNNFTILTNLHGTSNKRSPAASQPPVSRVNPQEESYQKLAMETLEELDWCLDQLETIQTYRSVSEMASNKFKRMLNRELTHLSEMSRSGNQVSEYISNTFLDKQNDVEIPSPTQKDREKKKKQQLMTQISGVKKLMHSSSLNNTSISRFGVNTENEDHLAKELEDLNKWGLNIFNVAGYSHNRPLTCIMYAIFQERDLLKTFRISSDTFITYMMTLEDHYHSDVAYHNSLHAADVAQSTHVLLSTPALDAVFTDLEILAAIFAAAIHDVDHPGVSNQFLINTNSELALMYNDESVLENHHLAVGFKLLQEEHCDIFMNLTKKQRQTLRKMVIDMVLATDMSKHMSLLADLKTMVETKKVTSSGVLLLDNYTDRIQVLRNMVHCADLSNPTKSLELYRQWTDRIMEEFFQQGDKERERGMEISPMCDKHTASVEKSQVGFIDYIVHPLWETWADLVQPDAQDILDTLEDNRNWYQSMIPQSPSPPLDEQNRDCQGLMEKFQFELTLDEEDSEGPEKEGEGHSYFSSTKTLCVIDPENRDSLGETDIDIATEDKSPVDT
Glucocorticoid receptor (Homo sapiens), sequence (P04150 whole entry, looked up): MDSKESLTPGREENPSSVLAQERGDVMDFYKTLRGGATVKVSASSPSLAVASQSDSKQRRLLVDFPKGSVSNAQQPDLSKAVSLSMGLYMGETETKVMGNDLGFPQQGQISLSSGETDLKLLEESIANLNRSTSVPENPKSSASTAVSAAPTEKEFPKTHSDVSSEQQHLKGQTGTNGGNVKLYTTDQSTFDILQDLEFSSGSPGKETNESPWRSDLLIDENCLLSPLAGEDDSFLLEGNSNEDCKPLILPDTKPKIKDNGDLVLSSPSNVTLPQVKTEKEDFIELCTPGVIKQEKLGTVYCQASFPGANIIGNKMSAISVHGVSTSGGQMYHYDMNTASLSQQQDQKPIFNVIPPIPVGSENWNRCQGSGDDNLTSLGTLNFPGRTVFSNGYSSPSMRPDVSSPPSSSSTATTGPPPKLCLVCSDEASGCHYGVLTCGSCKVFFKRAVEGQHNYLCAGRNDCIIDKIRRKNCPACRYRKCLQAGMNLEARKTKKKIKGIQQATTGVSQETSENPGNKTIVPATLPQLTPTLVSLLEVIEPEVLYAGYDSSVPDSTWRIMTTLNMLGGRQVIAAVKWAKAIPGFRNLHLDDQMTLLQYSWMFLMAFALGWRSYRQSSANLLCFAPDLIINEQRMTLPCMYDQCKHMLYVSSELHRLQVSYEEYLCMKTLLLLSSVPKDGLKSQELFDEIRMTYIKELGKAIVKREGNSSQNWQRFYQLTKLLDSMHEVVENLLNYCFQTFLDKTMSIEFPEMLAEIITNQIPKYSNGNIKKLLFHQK
Lysosomal acid glucosylceramidase (Homo sapiens), sequence (P04062 whole entry, looked up): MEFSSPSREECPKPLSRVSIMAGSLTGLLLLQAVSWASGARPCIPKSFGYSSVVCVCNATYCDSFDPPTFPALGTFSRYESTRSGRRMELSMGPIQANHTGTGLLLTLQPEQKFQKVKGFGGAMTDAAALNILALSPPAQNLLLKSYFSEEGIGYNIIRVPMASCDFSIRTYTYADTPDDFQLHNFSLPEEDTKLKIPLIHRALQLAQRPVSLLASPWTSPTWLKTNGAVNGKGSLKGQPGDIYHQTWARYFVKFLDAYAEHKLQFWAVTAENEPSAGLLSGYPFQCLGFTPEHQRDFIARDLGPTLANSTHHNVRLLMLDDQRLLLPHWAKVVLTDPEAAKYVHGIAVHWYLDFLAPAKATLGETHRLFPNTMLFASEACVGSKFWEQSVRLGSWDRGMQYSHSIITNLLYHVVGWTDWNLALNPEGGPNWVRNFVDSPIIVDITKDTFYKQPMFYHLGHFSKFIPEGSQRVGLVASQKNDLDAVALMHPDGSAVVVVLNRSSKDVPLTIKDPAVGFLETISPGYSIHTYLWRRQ
ATP-dependent 6-phosphofructokinase (Trypanosoma brucei brucei), sequence (O15648 whole entry, looked up): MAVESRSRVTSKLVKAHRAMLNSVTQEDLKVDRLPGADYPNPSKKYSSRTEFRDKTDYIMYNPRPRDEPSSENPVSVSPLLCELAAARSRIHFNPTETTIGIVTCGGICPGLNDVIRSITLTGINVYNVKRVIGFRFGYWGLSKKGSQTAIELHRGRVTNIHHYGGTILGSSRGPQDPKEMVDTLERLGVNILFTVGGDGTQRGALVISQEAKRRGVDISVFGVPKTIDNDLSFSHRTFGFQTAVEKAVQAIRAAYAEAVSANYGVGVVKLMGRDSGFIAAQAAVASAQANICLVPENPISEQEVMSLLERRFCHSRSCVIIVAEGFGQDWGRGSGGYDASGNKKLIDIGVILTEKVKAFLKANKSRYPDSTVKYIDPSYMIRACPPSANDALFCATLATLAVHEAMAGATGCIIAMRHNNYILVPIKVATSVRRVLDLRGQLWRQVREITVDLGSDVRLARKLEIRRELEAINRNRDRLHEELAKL
Cytochrome P450 3A4 (Homo sapiens), sequence (P08684 whole entry, looked up): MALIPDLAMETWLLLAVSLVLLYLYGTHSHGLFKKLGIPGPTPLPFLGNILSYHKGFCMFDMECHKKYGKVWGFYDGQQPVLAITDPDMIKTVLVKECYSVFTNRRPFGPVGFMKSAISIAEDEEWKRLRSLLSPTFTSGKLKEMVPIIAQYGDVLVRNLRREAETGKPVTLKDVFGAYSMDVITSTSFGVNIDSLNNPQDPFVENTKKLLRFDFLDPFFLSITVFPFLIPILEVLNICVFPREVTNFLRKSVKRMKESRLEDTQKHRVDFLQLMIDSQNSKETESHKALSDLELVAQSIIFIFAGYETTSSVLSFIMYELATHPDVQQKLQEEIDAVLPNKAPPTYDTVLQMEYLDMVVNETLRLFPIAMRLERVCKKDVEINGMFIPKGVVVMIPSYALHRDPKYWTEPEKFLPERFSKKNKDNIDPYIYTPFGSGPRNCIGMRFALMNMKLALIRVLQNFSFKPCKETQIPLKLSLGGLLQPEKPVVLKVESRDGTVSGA
Cytochrome P450 2C19 (Homo sapiens), sequence (P33261 whole entry, looked up): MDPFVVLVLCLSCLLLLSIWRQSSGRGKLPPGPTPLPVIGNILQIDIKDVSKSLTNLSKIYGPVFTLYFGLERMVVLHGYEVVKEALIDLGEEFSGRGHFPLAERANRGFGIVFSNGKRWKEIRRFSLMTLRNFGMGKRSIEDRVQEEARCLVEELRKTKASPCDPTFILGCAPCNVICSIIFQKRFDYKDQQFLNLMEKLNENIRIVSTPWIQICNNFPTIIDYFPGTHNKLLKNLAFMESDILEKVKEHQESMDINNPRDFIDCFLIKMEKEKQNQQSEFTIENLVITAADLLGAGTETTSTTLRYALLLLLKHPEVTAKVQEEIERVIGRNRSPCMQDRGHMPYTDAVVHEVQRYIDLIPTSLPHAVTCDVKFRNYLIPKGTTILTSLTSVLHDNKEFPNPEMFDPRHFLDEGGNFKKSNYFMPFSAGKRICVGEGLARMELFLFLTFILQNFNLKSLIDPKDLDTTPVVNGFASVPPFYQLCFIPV

For `OC[C@H](S)CS`, the Potency in experiment [1] was > 11.4 µM; in experiment [3] it was > 46 µM; in experiment [4] it was > 9.22 µM; in experiment [11] it was 2.39 µM (active). For the same compound, the results for the activity, negative = inhibition in [2] and in experiment [8] (parasite line A) were 5.31% and -3.06%, respectively. Further, the Potency result in experiment [5], in experiment [6], in experiment [9] and in experiment [10] was “inactive” in each case. The result in experiment [7] was inactive.
As for `OCCN[C@@H]1c2cc(Cl)ccc2-c2c(Cl)cc(Cl)cc21`, the Potency in experiment [1] was > 11.4 µM; in experiment [3] it was > 46 µM; in experiment [4], > 9.22 µM. Further, the activity change, negative = inhibition in [12] is -8.6%. The activity, negative = inhibition in experiment [2] was 4.1%. Also, the Potency entry in [5] and in experiment [6] was “inactive” throughout.
On to `O=c1c(-c2ccccc2)nc2cnc(N3CCNCC3)nc2n1Cc1ccc(F)cc1`, for which the Potency in experiment [1] was > 11.4 µM; in [13], 20 µM (active); in experiment [3] it was > 9.22 µM; in [4], > 46 µM; in experiment [15], 3.16 µM (active). Further, the Potency result in experiment [6] and in [14] was “inactive” in each case.
As to `COc1cccc(Nc2ncc3nc(-c4ccccc4)c(=O)n(C4CC4)c3n2)c1`, the Potency in experiment [1] was > 11.4 µM; in experiment [3], > 9.22 µM; in experiment [4], > 46 µM; in experiment [15] it was 3.16 µM (active). Also, the activity change, negative = inhibition in experiment [12] was -5.16%. For the same compound, in [2], the activity, negative = inhibition was 28.4%. Besides, the Potency entry in [5] and in experiment [6] was “inactive” in each case.
For `CC[C@H]1C(=O)OC[C@H]1Cc1cncn1C`, the Potency in [1] was > 11.4 µM. In addition, the Potency result in experiment [13], in [5], in experiment [6] and in experiment [16] was “inactive” throughout.
On to `O=C(O)c1[nH]c(=O)[nH]c(=O)c1CN1CCCCC1`, for which the figures for the Potency in experiment [1], in experiment [3] and in experiment [4] were > 11.4 µM, > 46 µM and > 9.22 µM, respectively. Also, the activity change, negative = inhibition in experiment [12] was 9.91%. For the same compound, in [2], the activity, negative = inhibition was -5.07%. The Potency entry in experiment [5] and in experiment [6] was “inactive” in each case.
Consider `CCc1ccc2c(c1)N(C[C@H](C)CN(C)C)c1ccccc1S2`, for which the Potency in [1] was > 11.4 µM; in experiment [3] it was > 46 µM; in [4] it was > 9.22 µM; in experiment [11] it was 7.57 µM (active). The results for the activity, negative = inhibition in experiment [2], in experiment [8] (parasite line A) and in [8] (parasite line B) were 3.53%, -23.4% and -17.5%, respectively. For the same compound, the Potency entry in experiment [5], in [6], in experiment [9] and in experiment [10] was “inactive” in each case. In addition, in experiment [7], the compound was classed as inactive.
